The structures appear in SMILES notation. About 83,000 compounds went through this panel and 20% of them were active in at least one assay; those are over-represented in the sample as a whole.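 A percent growth of 40 corresponds to 60% growth inhibition; 0 means no net growth; -100 means all cells died. Active threshold: below 10.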 Unmarked numbers belong to inactive results. Calls of active or inactive are those of the source.

Holding throughout (assay): NCI-60 one-dose screen, 48 h (100 = growth as untreated, 0 = no growth, -100 = all killed)
Common to all, as to conditions: 10 µM unless noted

The subject of assay [1] is DU-145 prostate.
Assay [2] deals with K-562 leukemia.
Assay [3] deals with MALME-3M melanoma.
Assay [4] has as its system MDA-MB-231 breast.
Assay [5] has as its system RXF 393 renal.
Assay [6] relates to SF-268 CNS.
The test system of assay [7] is SF-295 CNS.
The test system of assay [8] is SF-539 CNS.
Assay [9] deals with UACC-257 melanoma.
Assay [10] concerns M14 melanoma.

With `O=C(Nc1ccc(Cl)c(Cl)c1)NC(CO)(CO)CO`, the growth in [1] was 112%; in assay [2], 92.8%; in assay [3], 87.7%; in assay [4], 109%; in assay [5], 100%; in [6] it was 97.8%. In addition, the growth in assay [7] was 94.4%; in [8], 103%; in assay [9], 97.5%; in [10] it was 97.4%.
Turning to `COc1cccc(C2C3=C(COC3=O)N(CCO)c3cc4c(cc32)OCO4)c1` (stereo not given), the growth was 0.613% (active) in assay [1]; 21% in assay [2]; 82.4% in assay [3]; 34.6% in assay [4]; -14.5% (active) in assay [5]; 38.3% in assay [6]. The growth in assay [7] was -13.8% (active); in [8], -19.1% (active); in [9], 35.5%; in [10] it was -24.2% (active).
For the compound `O=C(CCc1nnc2sc(-c3ccccc3)nn12)c1nc2ccccc2[nH]1`, the growth in [1] is 106%; in assay [2], 5.84% (active); in [3], 93.7%; in assay [4], 97.2%; in assay [5], 107%; in [6], 116%. The growth was 77.1% in assay [7], 78.9% in assay [8], 100% in assay [9] and 96.3% in assay [10].
As to `COc1cc(/C=N/NC(=O)c2cnn3c2NC(c2ccccc2)C3)cc(OC)c1OC` (stereo not given), the growth in assay [1] was 90.8%; in [2] it was 31.6%; in assay [3], 65.2%; in [4], 67.1%; in assay [5], 87.7%; in [6] it was 81.4%. Also, the growth is 53.1% in [7], 68.1% in assay [8], 86.5% in assay [9] and 50.3% in [10].
Regarding `COc1ccccc1/C=C/C(=O)/C=C/c1ccccc1O`, the growth in assay [1] was -31.2% (active); in assay [2], -6.29% (active); in assay [3], -3.21% (active); in assay [4], 4.57% (active); in assay [5], -75.8% (active); in assay [6] it was 1.68% (active). The growth in assay [7] is -37.4% (active); in assay [8] it was -63% (active); in assay [9], 69.7%; in assay [10] it was -31% (active).
For `O=c1c2c(=NCCN3CCCC3)cc3c(=O)n(CCCN4CCOCC4)c(=O)c4c(-c5ccc(CN6CCCC6)cc5)cc(c(O)n1CCCN1CCOCC1)c2c4-3`, the growth was -26.7% (active) in [1]; -21.1% (active) in assay [2]; -70.1% (active) in assay [3]; -46.6% (active) in assay [4]; -79.4% (active) in [5]; -33.1% (active) in [6]. Besides, the growth is -12.5% (active) in assay [7], -78.8% (active) in assay [8], -27.1% (active) in assay [9] and -78.7% (active) in assay [10].
For `Cc1ccc2c(N/N=C\c3ccco3)cc(C)nc2n1`, the growth in assay [1] was 59.6%; in [2] it was 37.2%; in assay [3] it was 90.7%; in assay [4], 68.9%; in assay [5], 63.7%; in assay [6] it was 77.5%. Besides, the growth in assay [7] is 69.5%; in assay [8], 72%; in assay [9] it was 76.5%; in assay [10], 34.6%.
Turning to `O=c1[nH]c(=O)n(Cc2ccc(F)cc2)cc1F`, the growth in assay [1] is 110% [50 µM]; in assay [2], 86.7% [50 µM]; in assay [3] it was 101% [50 µM]; in assay [4] it was 101% [50 µM]; in assay [5] it was 111% [50 µM]; in assay [6], 99.1% [50 µM]. The growth in assay [7] was 101% [50 µM]; in assay [8] it was 100% [50 µM]; in assay [9] it was 83.9% [50 µM]; in assay [10] it was 109% [50 µM].
Take `Cn1cc(C(=O)NCCC(=N)N)cc1NC(=O)CN=C(N)N`: the growth is 104% in [1]; 134% in [2]; 106% in assay [3]; 94.1% in assay [4]; 114% in [5]; 112% in [6]. The growth in [7] is 110%; in assay [8], 104%; in assay [9] it was 99.9%; in [10] it was 94.2%.
Turning to `Cc1nn(-c2ccccc2)c2nc3nc4c(c(N)c3c(-c3ccc(Cl)cc3)c12)CCC4`, the growth is 90.1% in [1]; 27.7% in assay [2]; 109% in [3]; 88.1% in [4]; 79.9% in [5]; 102% in [6]. The growth is 92.1% in assay [7], 90% in [8], 91.4% in [9] and 98.6% in assay [10].
For the compound `Nc1nc2c(s1)CCc1c-2c(Br)n(Cc2ccccc2)c1Br`, the growth in assay [1] was 109%; in assay [2], 15.4%; in [3] it was 37.8%; in assay [4], 80.9%; in assay [5], 17.9%; in assay [6], 89.1%. The growth in assay [7] was 120%; in assay [8], 93.4%; in [9], 96.9%; in assay [10], 91.8%.
With `O=C1C=CC(=O)N1CCCCCCCCCCN1C(=O)C=CC1=O`, the growth in assay [1] is 80.1%; in assay [2], 5.56% (active); in assay [3], 70%; in [4], 104%; in [5], 76.6%; in assay [6], 103%. In addition, the growth is 73.7% in assay [7], 91.1% in assay [8], 76.1% in assay [9] and 77.8% in assay [10].
Regarding `O/N=C/c1cccs1`, the growth in assay [1] was 116%; in [2], 87.2%; in assay [3], 105%; in [4], 112%; in [5], 107%; in [6] it was 111%. The growth was 95% in [7], 96.9% in assay [8], 98.5% in assay [9] and 105% in [10].

The values are drawn from PubChem BioAssay (NCI).
